Data as given in PubChem BioAssay (NCI).
Where “and” joins values, the source holds several entries; their conditions need not be identical. Equal values may be shown once. About 83,000 compounds went through this panel and 20% of them were active in at least one assay; those are over-represented in the sample as a whole.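 Method: cells in 96-well plates; compound added at one concentration; 48 h incubation; percent growth measured; values under 10 scored active.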 Calls of active or inactive are those of the source.

Tests used:
Assay in all cases: NCI-60 one-dose screen, 48 h (100 = growth as untreated, 0 = no growth, -100 = all killed)
Details in all cases: 10 µM unless noted
[1] = test system: HCT-15 colon
[2] = test system: HT29 colon
[3] = test system: SNB-75 CNS
[4] = test system: SNB-19 CNS
[5] = test system: U251 CNS
[6] = test system: PC-3 prostate
[7] = test system: SK-MEL-5 melanoma
[8] = test system: UACC-62 melanoma
[9] = test system: LOX IMVI melanoma
[10] = test system: SK-MEL-28 melanoma

Measured: growth

CC1(C)C=Cc2c(ccc3c2[N+]([O-])=C2C3=C[C@@]34NC(=O)[C@]5(CCCN5C3=O)C[C@@H]4C2(C)C)O1
inactive: [1] 46.8% | [2] 24.6% | [3] 62.1% | [4] 50.7% | [5] 35.3% | [6] 45.5% | [7] 19.2% | [8] 64.6% | [9] 27.6% | [10] 71.1%

CCC1CCC(=O)O1 (stereo not given)
inactive: [1] 98.1% and 105% | [2] 107% and 110% | [3] 86% and 96.4% | [4] 115% and 113% | [5] 97% and 108% | [6] 97.8% and 105% | [7] 103% and 104% | [8] 114% | [9] 97.5% and 103% | [10] 104% and 115%

C[C@]12CC[C@@H](OC(=O)N(CCCl)N=O)C[C@@H]1CC[C@@H]1[C@@H]2CC[C@]2(C)C(=O)CC[C@@H]12
inactive: [1] 72.8% | [2] 57.9% | [3] 63.4% | [4] 37.5% | [5] 34.5% | [6] 45.6% | [7] 56.8% | [8] 30.4% | [9] 46.4% | [10] 99.4%

Oc1ccc(O)c(Cl)c1
inactive: [1] 96.4% and 110% | [2] 103% and 107% | [3] 72.2% and 85.8% | [4] 111% | [5] 94.6% and 101% | [6] 84.3% and 94.2% | [7] 91.3% and 95.2% | [8] 93.9% and 101% | [9] 94.4% and 93.9% | [10] 115% and 122%

C[C@]12CCc3sc(Nc4ccc(F)cc4)nc3C1=CC[C@@H]1[C@@H]2CC[C@]2(C)C(=O)CC[C@@H]12
inactive: [1] 32.2% | [2] 35.5% | [3] 66.7% | [4] 67.4% | [5] 47.2% | [6] 64.3% | [7] 71.3% | [8] 69.6% | [9] 56.6% | [10] 46.5%

O=C(O)c1ccccc1N(CCO)CCCl
inactive: [1] 87% | [2] 115% | [3] 81.3% | [4] 98.8% | [5] 94.5% | [6] 87.6% | [7] 101% | [8] 94% | [9] 86.6% | [10] 100%

C[Se]/C=C1/C(=O)N(c2c(Cl)cccc2Cl)c2ccccc21
active: [2] 7.79% | [3] -30.8% | [10] 8.1%
inactive: [1] 45.7% | [4] 32.6% | [5] 25.1% | [6] 31.3% | [7] 38.9% | [8] 27.8% | [9] 17.7%

CO/N=C1\CC[C@]2(C)[C@H]3CC[C@]4(C)C(=O)CC[C@H]4[C@@H]3C[C@@H]3SC(N)=N[C@@]32C1
inactive: [1] 93.8% | [2] 93.2% | [3] 97.1% | [4] 104% | [5] 105% | [6] 85.4% | [7] 101% | [8] 79.7% | [9] 98.1% | [10] 94.5%

O=C(O)C(O)c1ccc(Cl)cc1 (stereo not given)
inactive: [1] 102% | [2] 116% and 104% | [3] 100% and 112% | [4] 106% and 108% | [5] 106% and 100% | [6] 92.7% and 103% | [7] 81.4% and 106% | [8] 103% and 106% | [9] 101% and 106% | [10] 106% and 109%

CC[C@H](C)[C@H](NC(=O)C12CC(NC)(C1)C2)C(=O)N(C)[C@H](C[C@@H](OC(C)=O)c1nc(C(=O)N[C@@H](Cc2ccccc2)C[C@H](C)C(=O)OC)cs1)C(C)C
active: [2] -4.54% | [7] -31.7% | [9] 5.36%
inactive: [1] 18.4% | [3] 23.5% | [4] 33.5% | [5] 12.7% | [6] 23.6% | [8] 45% | [10] 53.4%

COc1ccc(CN)cc1OC
inactive: [1] 103% and 100% | [2] 107% | [3] 113% and 93.3% | [4] 104% and 103% | [5] 112% and 97.6% | [6] 106% and 93.5% | [7] 115% | [8] 111% and 100% | [9] 98.2% and 94.2% | [10] 110% and 116%

N#CC(N)c1ccccc1 (stereo not given)
inactive: [1] 104% | [2] 111% | [3] 97.4% | [4] 105% | [5] 105% | [6] 104% | [7] 101% | [8] 99.5% | [9] 101% | [10] 113%

Cc1cc[c-]cc1.Fc1c[c-]c(-c2ccccn2)c(F)c1.[Pt+2].c1ccc([PH+](c2ccccc2)c2ccccn2)cc1
inactive: [1] 74.1% | [2] 22.9% | [3] 22.7% | [4] 49.5% | [5] 27% | [6] 37.4% | [7] 77.5% | [8] 64.5% | [9] 31.2% | [10] 39.4%

CN(C)c1ccc(C=C2C(=O)NC(=O)NC2=O)cc1
inactive: [1] 102% | [2] 113% | [3] 92% | [4] 99.6% | [5] 97% | [6] 105% | [7] 94.4% | [8] 94.5% | [9] 85.8% | [10] 92.5%

CC12CCC3C4CCC(=O)C=C4CCC3C1CC1CC(=O)OC12 (stereo not given)
inactive: [1] 112% | [2] 90.9% | [3] 92.3% | [4] 94.6% | [5] 97.1% | [6] 87.1% | [7] 99.2% | [8] 97.2% | [9] 90.7% | [10] 108%

C[C@]12CC[C@H](O)C[C@@H]1CC[C@@H]1[C@@H]2CC[C@]2(C)OC(=O)CC[C@@H]12
inactive: [1] 95.2% | [2] 79.6% | [3] 85.8% | [4] 96.6% | [5] 86.9% | [6] 92.5% | [7] 101% | [8] 93.5% | [9] 97.9% | [10] 105%

CC1=CC(=Nc2ccc(N(CCCl)CCCl)cc2)C=C(C)C1=O
inactive: [2] 11.1% | [3] 25.3% | [4] 37.9% | [5] 17.9% | [6] 41.6% | [7] 22.8% | [9] 16.9% | [10] 26.3%
active: [1] 8.95% | [8] 6.59%

CC(C)c1cccc(C(C)C)c1O
inactive: [1] 99.1% and 107% | [2] 99.4% and 102% | [3] 109% and 81.4% | [4] 123% and 94% | [5] 97.2% and 99.7% | [6] 99.7% and 93.8% | [7] 110% | [8] 118% and 92.1% | [9] 96.9% and 105% | [10] 115% and 104%

Oc1ccccc1C=NCCN=Cc1ccccc1O
inactive: [1] 104% | [2] 108% | [3] 97.6% | [4] 98% | [5] 91.6% | [6] 95.1% | [7] 99.5% | [8] 98.8% | [9] 95.6% | [10] 103%

CCOC(=O)P(=O)(OCC)OCC
inactive: [1] 101% | [2] 102% | [3] 115% | [4] 97.9% | [5] 109% | [6] 92.5% | [7] 107% | [8] 96.9% | [9] 91.6% | [10] 106%

Cc1cc2c(cc1-c1ccnc(/C=C/C(=O)O)c1)C(C)(C)CCC2(C)C
inactive: [1] 86.1% | [2] 97.9% | [3] 80.3% | [4] 90.7% | [5] 84.1% | [6] 86.8% | [7] 67.9% | [8] 72.2% | [9] 46.9% | [10] 92.9%

Cc1cc(N)ccc1N
inactive: [1] 105% | [2] 109% | [3] 92.3% | [4] 102% | [5] 93.2% | [6] 87.6% | [7] 97.2% | [8] 103% | [9] 98.3% | [10] 107%

N#CCCc1ccccc1
inactive: [1] 98.3% | [2] 104% | [3] 86.3% | [4] 97.7% | [5] 105% | [6] 108% | [7] 99.6% | [8] 97.2% | [9] 102% | [10] 108%
